From PubChem
In the library only some 14% were active in any assay of this set; here they are far more common.
USP10 inh: human USP10 deubiquitinase inhibition | purified USP10, Ub-rhodamine fluorescence, 60 min | AID 1645856 | Q14694 | inhibition, % at 20 µM | 47,000 compounds, 1.1% hits
USP8 block: inhibitors of human USP8 deubiquitinase | inhibition, % at 20 µM | P40818 | 47,000 compounds, 4.2% hits | purified USP8, Ub-rhodamine cleavage fluorescence, 30 min
Target sequence (P40818 whole entry, looked up): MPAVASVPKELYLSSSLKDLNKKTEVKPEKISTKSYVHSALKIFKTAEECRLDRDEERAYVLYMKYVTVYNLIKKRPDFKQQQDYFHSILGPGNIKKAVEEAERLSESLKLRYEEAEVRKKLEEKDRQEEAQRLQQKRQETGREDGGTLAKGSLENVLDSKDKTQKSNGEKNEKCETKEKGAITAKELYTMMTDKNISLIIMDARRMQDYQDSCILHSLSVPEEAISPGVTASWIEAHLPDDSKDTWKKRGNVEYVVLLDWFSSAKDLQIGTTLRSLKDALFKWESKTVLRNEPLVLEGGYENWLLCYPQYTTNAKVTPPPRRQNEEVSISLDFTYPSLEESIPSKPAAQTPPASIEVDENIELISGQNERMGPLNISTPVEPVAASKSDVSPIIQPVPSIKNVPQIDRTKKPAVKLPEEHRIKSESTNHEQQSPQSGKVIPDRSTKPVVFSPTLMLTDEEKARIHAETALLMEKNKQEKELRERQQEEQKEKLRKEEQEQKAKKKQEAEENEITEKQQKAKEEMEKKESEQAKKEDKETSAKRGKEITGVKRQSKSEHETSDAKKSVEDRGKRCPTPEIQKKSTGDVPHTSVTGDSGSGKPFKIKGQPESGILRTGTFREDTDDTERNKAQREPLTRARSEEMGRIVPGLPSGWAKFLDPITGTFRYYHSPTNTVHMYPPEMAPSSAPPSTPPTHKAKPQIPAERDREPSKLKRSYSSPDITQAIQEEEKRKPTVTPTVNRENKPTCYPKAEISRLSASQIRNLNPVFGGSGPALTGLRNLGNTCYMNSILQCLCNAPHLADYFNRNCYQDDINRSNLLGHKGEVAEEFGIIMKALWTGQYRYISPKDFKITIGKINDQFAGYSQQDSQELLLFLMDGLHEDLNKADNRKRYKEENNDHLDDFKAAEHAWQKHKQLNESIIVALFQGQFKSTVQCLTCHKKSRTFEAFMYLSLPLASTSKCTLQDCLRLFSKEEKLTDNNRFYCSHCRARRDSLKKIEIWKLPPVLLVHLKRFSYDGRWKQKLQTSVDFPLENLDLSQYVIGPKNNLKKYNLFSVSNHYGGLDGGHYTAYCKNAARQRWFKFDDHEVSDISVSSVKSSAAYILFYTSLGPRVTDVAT
USP30 inh: blocks human USP30 ubiquitin-rhodamine cleavage | Q70CQ3 | 47,000 compounds, 5.3% hits | inhibition, % at 25 µM | purified USP30, Ub-rhodamine cleavage fluorescence | AID 1645860
USP17 block: inhibitors of human USP17 deubiquitinase. purified USP17, Ub-rhodamine cleavage fluorescence, 3 h. inhibition, % at 50 µM. A8MUK1. 47,000 compounds, 6.5% hits
USP28 inh: blocks human USP28 ubiquitin-rhodamine cleavage. Q96RU2. purified USP28, Ub-rhodamine cleavage fluorescence, 30 min. inhibition, % at 25 µM. 47,000 compounds, 3% hits. AID 1645857
Large screens that a line does not name were inactive. Rule as the data show it: active = inhibition above about 30%; inactive = the rest.

CC(C)(C)OC(=O)NCC1CCC(C(=O)NCCc2c[nH]c3ccccc23)CC1 (configuration not stated)	none
Cc1cc(=O)[nH]c2c1c(-c1ccccc1)nn2C	none
N#Cc1ccc(Cl)cc1NC(=O)COc1cccnc1[N+](=O)[O-]	USP30 inh 31.3, USP17 block 50.3
CCC(C)c1ccc(N(C(=O)c2ccco2)C(C(=O)NC2CCCC2)c2ccc(N3CCOCC3)cc2)cc1 (configuration not stated)	USP30 inh 47.6
COc1cccc(NC(=O)CSc2nccn2C2CCCCC2)c1	none (no result: USP17 block)
O=C(Nc1ccccc1F)c1cc(-c2cccnc2)n[nH]1	USP17 block 70 (no result: USP30 inh, USP28 inh)
Cc1cc(=O)n(CC(=O)NCc2ccccc2F)c2c1c(C)nn2-c1ccccc1	USP30 inh 33.1, USP17 block 61.9
O=C(c1ccccc1)c1c[nH]c2cc3c(cc2c1=O)OCO3	USP8 block 49.6
O=C(Nc1ccc2c(c1)nc1n2CCCCC1)C1c2ccccc2Oc2ccccc21	USP17 block 48
O=c1ccnc(Nc2cccc3ccccc23)[nH]1	USP8 block 49
CCOc1ccc2[nH]c(=O)c(-c3nc4ccc(C)cn4c3NC3CCCCC3)cc2c1	none
COc1ccc(NC(C)C(=O)N2CC(=O)Nc3ccccc32)cc1 (configuration not stated)	none
Cc1nnc(NCCO)c2c1nnn2Cc1ccccc1Cl	none
O=C(COC(=O)c1cc(Cl)ccc1O)Nc1ccc2c(c1)OCCO2	USP17 block 60.0
CCc1ccccc1NC(=O)Cn1c(=O)n(CC(=O)NCc2ccccc2Cl)c(=O)c2sccc21	USP8 block 38
O=C(Nc1ccccc1O)c1ccc(COc2ccc(F)cc2)o1	none
COc1cccc(CNC(=O)[C@H](C)NC(=O)N2CCn3c2nc2ccccc23)c1	none
CCC(C)c1ccc(O[C@@H]2O[C@@H]3COC(c4ccccc4)O[C@H]3[C@H](O)[C@H]2NC(C)=O)cc1 (some centres not stated)	USP30 inh 82, USP17 block 40, USP28 inh 34
COCCCn1c(C(=O)NCc2ccc(F)cc2)cc2c(=O)n3ccccc3nc21	USP17 block 37.8
Cn1c(=O)c2c(nc(N3CCOCC3)n2CCSc2nnnn2-c2ccccc2)n(C)c1=O	none
Cc1cc(NCC2CCCO2)n2nc(-c3ccc(Cl)cc3)c(C)c2n1 (configuration not stated)	none
O=C(CCc1ccccc1)Nc1cc(F)c2nc(N3CCCCC3)ccc2c1	USP8 block 70
Cc1ccc(Cl)cc1NC(=O)Cn1c(=O)n(CCC(=O)NCc2ccco2)c(=O)c2ccccc21	USP10 inh 56, USP8 block 64, USP30 inh 32
CS(=O)(=O)N1CCN(C(=O)c2ccc(N3CCC(Cc4ccccc4)CC3)nn2)CC1	none
CCCCNc1ncnc2c1sc1nc(CCC)c3c(c12)CCC3	USP17 block 54 (no result: USP30 inh, USP28 inh)
CCn1c(=O)c(-c2ccc(C(=O)Nc3ccccc3F)cc2)nc2cccnc21	USP17 block 47.7
COc1ccc(-n2c(SCC(=O)Nc3cc(Cl)ccc3C(=O)O)nc3ccccc3c2=O)cc1Cl	USP10 inh 58.6, USP8 block 38.9, USP17 block 92.6 (no result: USP30 inh, USP28 inh)
COC(=O)c1ccc(NC(=O)c2cccc3c2SCCC3=O)cc1	USP17 block 36.2
CN(C)C(=O)NC[C@@H]1OC[C@H]2CN(Cc3cccc(C#N)c3)CC[C@H]21	none
O=C(C1CN(C(=O)c2cnc3ccccc3n2)c2ccccc2O1)N1CCOCC1 (configuration not stated)	USP8 block 69.8
CSc1nc2ncn(CC(=O)Nc3ccc(F)c(F)c3)c(=O)c2s1	none
O=C(Nc1ccc(F)cc1F)c1cccc(S(=O)(=O)N2CCCCC2)c1	none
CCCNC(=O)c1oc2ccc3c(c2c1C)C(=O)CC1(CCCC1)O3	USP30 inh 39.4
COCCn1c(SCC(=O)Nc2ccc(NC(=O)c3ccco3)c(OC)c2)nc2ccccc2c1=O	none
N#Cc1ccc(Oc2nc(F)c(Cl)c3c2N(CC2CCCO2)CCS3(=O)=O)cc1 (configuration not stated)	USP8 block 71.1, USP17 block 46.6
COc1cc2c(c(OC(=O)c3ccccc3)c1OC)CC(=O)CCC2	none
Cc1cccc(NC(=O)COc2coc(CN3CCc4ccccc4C3)cc2=O)c1	USP8 block 35
COCCNC(=O)c1ccc(Oc2nccnc2Sc2ccccc2)cc1	none
O=C(Nc1cc(=O)[nH]c2nc(CCc3ccccc3)nn12)C1CCCCC1	none
CC(=O)NC(Cc1ccccc1)c1nc2ccccc2n1Cc1ccccc1F (configuration not stated)	none
CCC(O)CNc1ncnc2c1sc1nc(C)c3c(c12)CC(C)(C)OC3 (configuration not stated)	none
COc1ccc(CN2CCN(C(=O)NCc3ccco3)CC2)cn1	none (no result: USP17 block)
CC1CCN(S(=O)(=O)N2CCCC(C(=O)Nc3cccc(F)c3)C2)CC1 (configuration not stated)	none
N#Cc1c(SCC(=O)c2cccc([N+](=O)[O-])c2)nc2c(c1-c1cccs1)CCCC2	none
O=C(COC(=O)c1ccc(NS(=O)(=O)c2ccc3c(c2)OCCO3)cc1)NCc1ccc(Cl)cc1	USP30 inh 50.4, USP28 inh 74.5
CCCn1c(NC(=O)Cc2ccc(OC)c(OC)c2)nc2ccccc21	USP8 block 64
Cc1ccc(-n2nnc(-c3noc(-c4ccncc4)n3)c2C)cc1	none
CC(C)c1nc2sc3c(SCC(=O)N4CCOCC4)ncnc3c2c2c1CCC2	USP28 inh 35
O=C(NCc1ccco1)c1ccc(Cn2c(=O)c3sccc3n(Cc3cc(=O)n4ccccc4n3)c2=O)cc1	USP8 block 67.8, USP30 inh 40.4, USP17 block 69.6, USP28 inh 50.0
CC(=O)N1CCC(n2c(C)nc(C(=O)NCc3ccc(Cl)cc3)c2C)CC1	none
Cc1ccc2c(c1)C(=O)NCC1(CCN(C(=O)Cc3ccccc3F)CC1)O2	none
O=C(c1ncn2c1CN(CC1CC1)S(=O)(=O)c1ccccc1-2)N1CCCC1	none
Cn1nccc1C(=O)N1CCC2(CC1)Nc1cccnc1-n1cccc12	none
COc1ccc(-c2csc(-c3cc4c([nH]c3=O)CC(c3ccco3)CC4=O)n2)cc1 (configuration not stated)	none
Fc1ccc(-c2nn3c(-c4ccc5c(c4)OCO5)nnc3s2)cc1	USP8 block 64.3
CN1CCCC(OC(=O)c2cccc(Cl)c2)C1 (configuration not stated)	none
O=C(O)c1cccc(-c2ccc(CNCc3ccc4c(c3)OCO4)o2)c1	none
Cc1nn(-c2ccc(Cl)cc2)c(C)c1S(=O)(=O)N1CCN(C)CC1	none
COc1cccc(CNC(=O)c2ccccc2NC(=O)c2ccc(F)cc2)c1	USP30 inh 41
N#Cc1cccc(NC(=O)C2Cc3ccccc3CN2C(=O)c2ccco2)c1 (configuration not stated)	none (no result: USP30 inh, USP28 inh)
CCCN1CCN(C(=O)c2cn3nc(OC)ccc3n2)CC1	none
O=C1CC(c2ccco2)Cc2[nH]c(=O)c(-c3nc(-c4ccc(Cl)cc4)cs3)cc21 (configuration not stated)	USP8 block 34.0
Cc1ccc(NC(=O)Cn2cc(S(=O)(=O)c3ccccc3)c(=O)c3ccc(C)nc32)cc1	USP8 block 41
COC(=O)c1ccc(Nc2c(C#N)cnc3ccc(Cl)cc23)cc1	USP30 inh 33
